In PubChem BioAssay (NCATS) one finds Potency data, which are given here for 25 compounds.

Structures are written as SMILES. Inconclusive results are not listed. Where a call stands in place of a potency, no number is given. Active and inactive are the calls of the source. Calls follow the shape of the dose curve; as a rule, active = well fitted activation curve with a large enough effect; inconclusive = small, poorly fitted or top-dose-only effect, or another doubt; inactive = no such curve, though single readings can be large or run the other way.
Potency is read from the fitted curve at half-maximal effect.

This experiment is described as follows: Cell Proliferation Assay against the TMD8 Cell Line (Caspase readout at 8 hrs) (AID 651713). The note with it: TMD8 lymphoma cells, caspase activation luminescence; series mostly up to 46.1 µM. The source says: One class of targeted therapeutics showing early clinical success in killing of ABC DLBCL lines are small molecule inhibitors of the Bruton tyrosine kinase (BTK) 11. Thus, we chose to investigate what additional compounds, if any, would synergize with the BTK inhibitor Ibrutinib (PCI-32765).
Prior to any combination assays, using an NCATS developed oncology compound library called the Mechanism of Interrogation Plate (MIPE), two well studied ABC DLBCL lines (TMD8 and HBL1) were screened using a cell viability assay (CellTiterGlo) and a 12-point titration series for each single agent. These initial experiments offered insight into the concentration range that offered the best coverage of activity and non-activity to assure relevant data is generated. In addition to the viability signature associated with this library, we examined the apoptotic response of each agent versus the TMD8 line as judged by caspase 3/7 activation. Activity was assayed at both 8 and 16 hour time-points to gain an appreciation of which agents induced an apoptotic response in a reasonable timeframe from a therapeutic exposure perspective. MIPE was also assayed for single agent viability in a human mesenchymal stem cell (hMSC) line as a surrogate of each library members potential therapeutic index.
The combination plates were then generated by choosing 20 of the best compounds from this single agent screen and plated in the presence of the BTK inhibitor. The first analysis was carried out using 6x6 dose response blocks for each of the 20 compounds. […] In addition to the cell viability assay, the parallel caspase 3/7 activation and viability in hMSC assays were carried out in the 10x10 format.
A total of 500 log growing TMD8 cells are seeded per well in 5 uL of a RPMI with glutamine (or Glutamax), without phenol red plus 5% FBS and 1X Pen/Strep into 1536 -solid white high base tissue culture treated Greiner One Bio Plates (789173-F) using a multidrop combi dispenser and a small sterile cassette. Compounds and controls totaling 23nL per well (negative control DMSO and positive control 9.2 uM Bortezomib-final) are immediately added to the plates using a 1536 head pin tool from Kalypsys. The plates are then covered with stainless steel gasket lids from Kalypsys and incubated for either 8 hours at 37C under 95% relative humidity with 5% CO2. After the desired incubation time, the plates are removed and allowed to reach room temperature before 3 uL of the Caspase Glo reagent (Promega) is added using an Aurora Flying Reagent Dispenser Bioraptor. The plates are then spun at 1000 rpms to remove bubbles and incubated for 15 minutes at room temperature before read on a ViewLux using a luminescent filter with a 10 second exposure. The relative luciferase units are used to calculated percent activity using DMSO as 0% and Bortezomib as 100%.
`Cc1cc2c(cc1C1(c3ccc(C(=O)O)cn3)CC1)C(C)(C)CCC2(C)C`: the Potency entry is “inactive”. As for `CCCCCCCCCCCCCC(=O)N[C@H](CO)[C@H](O)c1ccc([N+](=O)[O-])cc1`, the entry is “inactive”; as for `CNC(=O)c1cc(Oc2ccc(NC(=O)Nc3ccc(Cl)c(C(F)(F)F)c3)c(F)c2)ccn1`, “inactive”. As for `CCC=CC[C@H]1C(=O)CC[C@@H]1CC(=O)OC`, the entry is “inactive”.

Turning to `CC(C)C[C@@H](C(=O)N[C@H](C(=O)OC1CCCC1)c1ccccc1)[C@H](O)C(=O)NO`, the Potency result is “inactive”.

As for `CCCCn1c(=O)n(Cc2ccccc2F)c(=O)c2[nH]c(Cc3ccc(NC(C)=O)cc3)nc21`, the Potency entry was “inactive”. With `O=C(Nc1cccc(Cl)c1)Nc1ncc(CCNc2ncnc3ccsc23)s1`, the Potency entry is “inactive”.

In the case of `COC(=O)Nc1ccc(-c2nc(N3CCOCC3)c3cnn(C4CCN(C(=O)OC)CC4)c3n2)cc1`, the Potency result was “inactive”. Take `O=C(O)c1ccc(O)c2ncc(N3CCOCC3)cc12`: the Potency entry was “inactive”. With `CN(C)CCN(C)C(=O)c1ccc(NC(=O)Nc2ccc(-c3nc(N4CCOCC4)c4ccn(CC(F)(F)F)c4n3)cc2)cc1` the figure was 29.6 µM (active); with `COc1c(C)cnc(Cn2cnc3c(Cl)nc(N)nc32)c1C`, “inactive”; with `NC(=O)c1ccc(N(C(N)=O)c2c(F)cccc2F)nc1-c1ccc(F)cc1F`, “inactive”. For the compound `COc1nc(C)cnc1NS(=O)(=O)c1cccnc1-c1ccc(-c2nnco2)cc1`, the Potency entry is “inactive”. Regarding `CCC(=O)N1CCN(c2ccc(-n3c(=O)ccc4cnc5ccc(-c6cnc7ccccc7c6)cc5c43)cc2C(F)(F)F)CC1`, the Potency entry was “inactive”. For `Cc1cccc(Nc2nc(N[C@@H]3CCCC[C@H]3N)ncc2C(N)=O)c1`, the Potency result is “inactive”. For `Cc1ccc(NC(=O)c2ccc(CN3CCN(C)CC3)cc2)cc1Nc1nc(-c2cccnc2)cs1`, the Potency was 23.5 µM (active). As to `Cn1cc(-c2ccc3nnc(Sc4ccc5ncccc5c4)n3n2)cn1`, the Potency result was “inactive”. Turning to `Cc1nn(Cc2ccccc2Cl)c(C)c1CN(C)CC(O)COc1ccc(Cl)cc1` (stereo not given), the Potency result was “inactive”. Turning to `CC(C)n1c(C=C[C@H](O)C[C@H](O)CC(=O)O)c(-c2ccc(F)cc2)c2ccccc21`, the Potency result was “inactive”. As for `COc1cc2c(cc1OC)CC(=O)N(CCCN(C)C[C@H]1Cc3cc(OC)c(OC)cc31)CC2`, the entry is “inactive”. For the compound `CC(O)=C(C#N)C(=O)Nc1ccc(C(F)(F)F)cc1`, the Potency entry was “inactive”. `CN1C(=O)C(Cc2c[nH]c3ccccc23)NC1=S` (stereo not given): the Potency entry was “inactive”. In the case of `OCCn1cc(-c2ccc3c(c2)CCC3=NO)c(-c2ccncc2)n1`, the Potency entry is “inactive”. As for `CCCCOCCOc1nc(-c2ccc(C(=O)O)c(F)c2)sc1C`, the entry is “inactive”; as for `O=C1C(CCC(O)c2ccc(F)cc2)C(c2ccc(O)cc2)N1c1ccc(F)cc1` (stereo not given), “inactive”.
